Assay outcomes from PubChem.
The list is not random: actives were taken first. Their share in the collection is about 3.5%.
RE007 growth inh – less growth of the S. pombe RE007 Vpr strain; S. pombe RE007 Vpr strain, BacTiter-Glo ATP luminescence, 24 h; 0.21% of 360,000 active; Potency, µM (top dose mostly 92.2 µM), inactives show top-dose activity change, negative = less growth, hits mostly inhibitors; AID 651644; active = well fitted falling curve with a large enough effect; inconclusive = small, poorly fitted or top-dose-only effect; inactive = no such curve, though single readings can be large or run the other way; note: % is set by controls: 0 for no effect and ±100 for the full control effect; nearly all actives have a fitted effect of over 50% in size
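Fission yeast RE007 carrying one integrated HIV-1 vpr copy, seeded at OD 0.01 in PMG+AL medium with 23 nL pinned compound. Grown 24 h at 30 degrees; viability read by BacTiter-Glo luminescence after 5 min.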
NS1 function inh – blocks influenza NS1 protein function. 0.4% of 270,000 active. Potency, µM (series often up to 46.1 µM), for inactives: at the top dose activity, positive = more growth; calls by dose curve; note: actives are rising curves; nearly all actives have a fitted effect of over 50% in size
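In this qHTS, NS1 from influenza A is expressed in budding yeast, where it slows growth. Cells are switched from glucose to 2% galactose medium (pH 6.0, -URA), treated with compound, and growth recovery is read at OD600.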
Sm TGR inh – blocks Schistosoma mansoni thioredoxin glutathione reductase; Q962Y6; purified TGR, DTNB reduction, TNB absorbance 405 nm; Potency, µM (series often up to 114 µM), without a hit: at the top dose activity change, negative = inhibition, most hits filed as inhibitors; 3% of 360,000 active; note: % is set by controls: 0 for no effect and ±100 for the full control effect; nearly all actives have a fitted effect of over 60% in size
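First, TGR (20 nM dispensed) and NADPH were mixed with compound. Second, a 15 min room-temperature incubation followed. Third, further NADPH and then DTNB were added to start the reaction. Finally, TNB absorbance was monitored kinetically.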
LmPK inhibitor – inhibitors of Leishmania mexicana pyruvate kinase | Q27686 | 0.37% of 290,000 active | AID 1721 | purified LmPK, Kinase-Glo ATP luminescence, 1 h | Potency, µM (series often up to 57.5 µM), for the others: at the highest dose activity change, negative = inhibition, actives largely listed as inhibitors; note: % is set by controls: 0 for no effect and ±100 for the full control effect
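Screened at intermediate enzyme activity to detect both inhibitors and activators: LmPK at 0.1 nM, with a 0.5 nM enzyme column as activation reference. PEP 0.5 mM, ADP 0.1 mM; ATP detected by luminescence after 1 h.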
FBPA Giardia inh – Giardia lamblia aldolase inhibition; A8B2U2; purified Giardia FBPA; Potency, µM (series often up to 59.6 µM), for the others: top-dose activity, negative = inhibition, hits mostly inhibitors; 0.71% of 290,000 active; AID 2451; note: % is set by controls: 0 for no effect and ±100 for the full control effect; nearly all actives have a fitted effect of over 55% in size
Target sequence (A8B2U2 whole entry, looked up): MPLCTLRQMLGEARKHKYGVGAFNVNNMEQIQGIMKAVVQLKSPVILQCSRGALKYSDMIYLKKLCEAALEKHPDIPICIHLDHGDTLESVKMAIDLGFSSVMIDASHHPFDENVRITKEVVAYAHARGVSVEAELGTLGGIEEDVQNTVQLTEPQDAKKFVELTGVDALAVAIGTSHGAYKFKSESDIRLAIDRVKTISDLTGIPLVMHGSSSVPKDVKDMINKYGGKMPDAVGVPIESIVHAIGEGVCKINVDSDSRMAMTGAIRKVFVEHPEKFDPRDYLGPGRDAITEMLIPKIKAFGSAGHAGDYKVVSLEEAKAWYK
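40 nM FBPA preincubated 10 min at RT with compound (up to 57.5 uM final), then substrate plus GAPDH/TPI/NAD/arsenate coupling and diaphorase/resazurin added. Fluorescence read after 20 min at RT, 525/598 nm.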
TbPYK inhibitor – blocks Trypanosoma brucei pyruvate kinase | 0.12% of 410,000 active | Potency, µM (titrated, usually from 76.8 µM), without a hit: top-dose activity, negative = inhibition, hits mostly inhibitors | AID 624173 | Q57TT1 | TbPYK enzyme, Kinase-Glo Plus ATP luminescence, 45 min; note: % is set by controls: 0 for no effect and ±100 for the full control effect; nearly all actives have a fitted effect of over 50% in size
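Luminescence from Kinase-Glo Plus, added after a 45-minute room-temperature reaction, served as the end-point read-out. The enzyme and substrate were preincubated with compound before ADP (130 uM final) initiated turnover. Concentration-effect curves came from normalized qHTS data.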
Starred values were filed as active, the others as inactive; ? = inconclusive; · = no result shown; [ ] = dose if it differs, or a comment. Unless noted, calls come from the whole dose curve; as a rule, active = well fitted curve in the direction sought with a large enough effect; inconclusive = small, poorly fitted or top-dose-only effect, or another doubt; inactive = no such curve, though single readings can be large; an effect the other way counts as inactive or inconclusive. Potency is the fitted concentration of half-maximal effect.

SMILES | RE007 growth inh | NS1 function inh | Sm TGR inh | LmPK inhibitor | FBPA Giardia inh | TbPYK inhibitor
CC(C)Cn1nc(NC(=O)c2ccco2)c2cc3ccccc3nc21 | 3% | -1% | 50µM* | 0% | -12% | 5%
Cc1ccccc1S(=O)(=O)Cc1ccc(C(=O)NC(C)c2ccccc2)o1 (stereo not drawn) | -6% | -12% | -15% | -2% | 6% | 3%
Cc1ccc(SC(C)C(=O)O/N=C(\N)c2ccncc2)cc1 (stereo not drawn) | 4% | -31% | 40µM* | -7% | · | 3%
Cc1ccccc1N1C(=O)CC(Nc2ccc3c(c2)OCO3)C1=O (stereo not drawn) | -10% | 8% | ? | 0% | -21% | -31%
CCN1CCN(Cc2c(O)ccc3c2O/C(=C\c2ccc(C)cc2)C3=O)CC1 | 2% | · | ? | 2% | -2% | -2%
CCc1ccc(C2C(C#N)=C(N)SC(N)=C2C#N)s1 | -2% | ? | -31% | 9% | ? | -4%
C[C@]12CCC3C(CCC4=CC(=O)CC[C@@H]43)C1CCC2O (stereo partly drawn) | · | · | · | · | · | 14%
NC(=O)c1ccc[n+]([C@H]2O[C@@H](COP(=O)([O-])OP(=O)(O)OC[C@H]3O[C@@H](n4cnc5c(N)ncnc54)[C@H](O)[C@@H]3O)[C@H](O)[C@@H]2O)c1 | 5µM* | · | ? | · | · | -9%
Cc1ccc(C(=O)O/N=C(\N)c2ccccn2)cc1C | -25% | -22% | -9% | ? | 2% | ?
O=C(C1=C[C@@H](c2ccc3c(c2)OCO3)C[C@@H](OCCCCO)O1)N1CCOCC1 | 0% | 2% | 45µM* | 6% | -17% | -4%
O=C(Nc1ccc2nc(SCC(=O)N3CCc4ccccc43)sc2c1)c1ccccc1 | · | · | -4% | · | · | 6%
C=CCNC1=C(Cl)C(=O)N(c2cccc(Cl)c2Cl)C1=O | 4% | -56% | -24% | -1% | 0% | 2%
Cc1ccc(NC(=O)c2oc3ccc(S(=O)(=O)N4CCCCCC4)cc3c2C)c(C)c1 | · | · | 5% | · | · | -1%
COc1cc(C2c3c(n[nH]c3C)C(=O)N2c2ccc(Br)cc2)ccc1O (stereo not drawn) | -8% | 10% | 4.5µM* | 10% | 7% | -6%
CC(O)c1cccc2cc(C(O)CNC(C)(C)C)oc12 (stereo not drawn) | · | · | · | · | -2% | ·
CC1=NN(Cc2ccccc2)C(=O)C1C(c1ccccc1)C(C#N)C#N (stereo not drawn) | -15% | 29% | -7% | -1% | -19% | -8%
Cc1cccc(NC(=O)CSc2nc3c(oc4ccccc43)c(=O)n2-c2ccccc2)c1C | · | · | -1% | · | · | -4%
O=c1c2c([nH]c3ccccc13)C(=C1CCCC1)CC2 | -13% | -34% | 13µM* | 0% | 1% | 3%
CC1CCCN(Cc2c(O)ccc3c2O/C(=C\c2ccco2)C3=O)C1 (stereo not drawn) | -8% | -4% | 25µM* | 6% | -30% | -12%
C=CCn1c(O)c(N=NC(=S)Nc2ccccc2C)c2cc(S(=O)(=O)N3CCOCC3)ccc21 | 18% | 13µM* | 0% | 3% | -6% | -3%
O=C(CSc1nc2ccccc2n1Cc1c(F)cccc1Cl)N1CCN(c2ccc(F)cc2)CC1 | · | · | ? | · | · | 1%
Cc1cc(O)c(CN(C)C)c2c1C(=O)/C(=C/c1ccco1)O2 | 1% | 8% | 4µM* | -1% | -6% | -17%
Cc1c(C(=O)N(C)C)sc2c1c(=O)n(-c1ccccc1C(F)(F)F)c(=O)n2Cc1cccc(F)c1 | · | · | 8% | · | · | -2%
O=[N+]([O-])c1ccc(/C=N/N=C/c2ccc([N+](=O)[O-])o2)o1 | ? | · | 10µM* | 6% | ? | 2%
O=Cc1[nH]c2ccccc2c1N(C(=O)CCl)c1ccc([N+](=O)[O-])cc1 | -6% | 5% | 3.2µM* | 0% | -21% | -2%
SMILES | RE007 growth inh | NS1 function inh | Sm TGR inh | LmPK inhibitor | FBPA Giardia inh | TbPYK inhibitor
O=C(CN1CCN(c2ccc(O)cc2)CC1)Nc1ccccc1C(=O)NCCc1ccccc1 | -8% | · | 40µM* | · | · | 28µM*
O=C1CC2(CCCCC2)CC(=O)N1CCc1ccccc1 | 12% | · | · | · | · | 13%
COc1cccc(CNC(=O)CCn2c(=O)c3cccn3c3ccc(F)cc32)c1OC | · | · | -16% | · | · | 1%
O=C(NCc1ccccc1)c1ccc2c(c1)sc1nc(-c3ccc(F)cc3)cn12 | · | · | 4% | · | · | 3%
CCC(C)(C)n1nnnc1C(c1ccc(O)c(OC)c1)N1CCN(c2nc3ccccc3s2)CC1 (stereo not drawn) | -3% | -30% | 0.71µM* | 6% | 1% | -17%
CC(=O)c1cc(NC(=O)c2ccc([N+](=O)[O-])cc2)c(=O)oc1C | 14% | -1% | 22µM* | -2% | -6% | -3%
CCCNC(=O)OC[C@@H]1O[C@H](CCO/N=C(\C)CCC(=O)OC[C@@H]2O[C@H](c3ccccc3)C=C[C@@H]2Oc2ccc(OC)cc2)C=C[C@@H]1Oc1ccc(OC)cc1 | · | · | · | · | -1%[12.9 µM] | ·
CCOC(=O)c1csc(-c2ccc(OC)c(OC)c2)n1 | 13% | · | 6% | -2% | 1% | -1%
CCOC(=O)c1c(Nc2ccccc2)nnc(-c2ccccc2)c1-c1ccccc1 | · | · | 4% | · | · | -2%
Cc1ccc(C2/C(=C(/O)c3cnn(-c4ccccc4)c3C)C(=O)C(=O)N2CCCN2CCOCC2)o1 (stereo not drawn) | · | 10% | 10µM* | 1% | -29% | ·
Cc1ccc(C(=O)O/N=C(\N)c2nonc2N)cc1 | ? | -6% | -4% | 4µM* | 1% | ?
CCCOc1ccc(N2C(=O)CC(N3CCCC(C(=O)N4CCCC4)C3)C2=O)cc1 (stereo not drawn) | 18µM* | -137% | 35µM* | 2% | 6% | -12%
Cc1ccc(/C=C/C(=O)Nc2sc3c(c2C#N)CCCC3)o1 | 1% | 19% | 45µM* | -2% | 1% | -12%
COC(=O)c1ccc(O)cc1 | -7% | 0% | 9% | -11% | 2% | 10%
COc1cccc(NC(=O)c2ccc3c(c2)OCCO3)c1 | ? | -41% | 9% | 25µM* | -1% | -17%
O=C(NC1CCN(CC(=O)N(c2ccccc2)c2ccccc2)CC1)c1ccc([N+](=O)[O-])cc1 | -12% | 0% | 4% | -4% | 0% | 2%
CCOC(=O)c1c(NC(=O)CCl)sc(CN(C)C)c1-c1ccccc1 | 9% | · | 16µM* | 5% | -3% | -15%
CCN1CCN(c2oc(-c3ccc(COc4ccc(C)cc4)o3)nc2C#N)CC1 | · | · | 1% | · | · | -4%
Cc1noc(/C=C/c2ccco2)c1S(=O)(=O)N1CCC(C(=O)NCc2ccco2)CC1 | 9% | -12% | ? | 3% | 0% | -5%
